Reference: PubChem BioAssay (NCATS)
Records with an inconclusive call do not appear. Unmarked numbers belong to inactive results. Activity calls are given as the source filed them. The call rests on the fitted dose curve; in most records, active means well fitted inhibition curve with a large enough effect; inconclusive means small, poorly fitted or top-dose-only effect; inactive means no such curve, though single readings can be large or run the other way. Where a SMILES comes first, the peptide text is derived from it. Bridges are numbered along the chain shown (N, C = ends). [ ]: non-standard residue; d: D form. hArg = N=C(N)NCCCC[C@H](N)C(=O)O; Mpa = O=C(O)CCS

biological target: Protein phosphatase 1D (Homo sapiens) (UniProt O15297); assay: RapidFire Mass Spectrometry qHTS Assay for Modulators of WT P53-Induced Phosphatase 1 (WIP1) (AID 1347424); settings: WIP1 dephosphorylation of phosphopeptide, RapidFire MS; series mostly up to 63 µM
Excerpt: Assay Provider (PI): Nathan Coussens Ph. D.
National Center for Advancing Translational Sciences (NCATS), Rockville, MD
National Institute of Health (NIH), Bethesda, Maryland
WT P53-Induced Phosphatase 1 (WIP1) is a member of the magnesium-dependent serine/threonine protein phosphatase (PPM) family and is induced by P53 in response to DNA damage. In several human cancers, the WIP1 protein is overexpressed, which is generally associated with a worse prognosis. Although WIP1 is an attractive therapeutic target, no potent, selective, and bioactive small-molecule modulator with favorable pharmacokinetics has been reported. Phosphatase enzymes are among the most challenging targets for small molecules because of the difficulty of achieving both modulator selectivity and bioavailability. Another major obstacle has been the availability of robust and physiologically relevant phosphatase assays that are suitable for high-throughput screening.
Here, we describe two orthogonal biochemical WIP1 activity assays that utilize phosphopeptides from native WIP1 substrates. We optimized a RapidFire MS assay to quantify the enzymatically dephosphorylated peptide reaction product in a 384-well format. Additionally, a redshifted Rhodamine-PBP fluorescence assay was optimized in a 1,536-well format to enable real-time WIP1 activity measurements through the detection of the orthogonal reaction product, Pi. We validated these two optimized assays by quantitative high-throughput screening against the National Center for Advancing Translational Sciences (NCATS) Pharmaceutical Collection and used secondary assays to confirm and evaluate inhibitors identified in the primary screen.
SEQUENCE No. (e.g., 1, 2, 3, etc.); […] (e.g., Cells, Incubation, Reagent, etc.); VALUE; DESCRIPTION
1; Reagent; 50 uL; dispensed assay buffer: 0.1% formic acid in water (10 uL : 40 uL) solution in column 1
3; Library Compounds; 63 nL; library compounds in DMSO, columns 3-24
4; Control Compounds; 63 nL; DMSO in wells I-P, columns 1-2, GSK830371 (10 uM, final) in wells A-H, column 2
5; Time; 1 hr; incubation
6; Substrate; 2 uL; VEPPL-pS-QETFS (10 uM) in assay buffer, column 2-24
7; Time; 5 min; incubation
8; Reagent; 2 uL; 0.5% formic acid in water, columns 2-24
9; Reagent; 38 uL; VEPPL-S-QETF*S in 0.1% formic acid, columns 2-24
10; Detection; mass spec; RapidFire mass spectrometry
NOTES (numbers refer to sequence above)
1, 2, 6; dispensed reagent in White Nunc 384-well PP microplates (264573); assay buffer: 50 mM Tris-HCl pH 7.5, 30 mM MgCl2, 1 mM TCEP, 0.1 mM EGTA, 75 ug/mL BSA.
2, 6, 8, 9; Dispensed with BioRaptr (Beckman Coulter)
2, 6, 9; Final concentrations: 10 nM WIP1; 2 uM VEPPL-pS-QETFS; 1 uM VEFFL-S-QETF*S
3 & 4; Kalypsys Pintool transfer (Wako USA), Tip wash sequence: water, DMSO, methanol, 20 sec vacuum dry.
5 & 7; incubation at room temperature
10; RapidFire mass spectrometry read using the Agilent RapidFire 360 (Clausse, 2019)
Clausse V, et al. Physiologically relevant orthogonal assay for the discovery of small-molecule modulators of WIP1 […] in high-throughput screens. J Biol Chem. 2019, 294(46): 17654-17668. doi:10.1074/jbc.RA119.010201

Chain of Protein phosphatase 1D (Homo sapiens) (O15297 whole entry, looked up): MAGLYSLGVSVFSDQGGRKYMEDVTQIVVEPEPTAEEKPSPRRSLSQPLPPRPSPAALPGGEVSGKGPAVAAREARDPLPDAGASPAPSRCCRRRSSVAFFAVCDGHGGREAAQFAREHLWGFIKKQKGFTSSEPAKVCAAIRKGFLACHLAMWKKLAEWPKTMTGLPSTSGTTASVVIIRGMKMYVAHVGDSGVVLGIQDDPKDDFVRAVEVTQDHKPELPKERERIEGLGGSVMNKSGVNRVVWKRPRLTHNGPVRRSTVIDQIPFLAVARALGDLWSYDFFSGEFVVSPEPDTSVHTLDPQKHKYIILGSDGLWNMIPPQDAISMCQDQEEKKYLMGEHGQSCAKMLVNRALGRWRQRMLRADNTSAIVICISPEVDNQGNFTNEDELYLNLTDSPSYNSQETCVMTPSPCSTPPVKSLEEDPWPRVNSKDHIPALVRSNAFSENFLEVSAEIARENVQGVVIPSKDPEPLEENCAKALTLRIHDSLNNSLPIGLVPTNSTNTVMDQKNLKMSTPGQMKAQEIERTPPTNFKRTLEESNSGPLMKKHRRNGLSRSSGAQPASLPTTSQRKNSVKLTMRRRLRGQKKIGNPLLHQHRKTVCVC

| Structure (SMILES) | outcome | activity change, negative = inhibition |
| --- | --- | --- |
| COc1ccc(C(=O)N2CCN(CC(=O)N3CCOCC3)CC2)cc1 | inactive | – |
| Cc1cc(-n2nc3ccc(Cl)cc3n2)c(O)c(C(C)(C)C)c1 | inactive | – |
| C[n+]1ccccc1/C=N/O | inactive | – |
| CN1CCCN=C1COC(=O)C(O)(c1ccccc1)C1CCCCC1 (stereo not given) | inactive | – |
| Cc1ccc2c(c1)c1c3n2CCNC3CCC1 (stereo not given) | inactive | – |
| O=c1[nH]c2cc(C(F)(F)F)c(N3CCOCC3)cc2n(CP(=O)(O)O)c1=O | inactive | – |
| Cc1cc(C)nc(NS(=O)(=O)c2ccc(N)cc2)n1 | inactive | – |
| NC(=O)[C@@H]1CSSCCC(=O)N[C@@H](CCCCN=C(N)N)C(=O)NCC(=O)N[C@@H](CC(=O)O)C(=O)N[C@@H](Cc2c[nH]c3ccccc23)C(=O)N2CCC[C@H]2C(=O)N1 ([Mpa][hArg]GDWPC-NH2; disulfide 1-7) | inactive | – |
| C[C@H]1COc2c(C3(N)CC3)c(F)cc3c(=O)c(C(=O)O)cn1c23 | inactive | – |
| O=C(O)CCCCC1CCSS1 (stereo not given) | inactive | – |
| C/C=C1\[C@H]2C=C(C)C[C@]1(N)c1ccc(=O)[nH]c1C2 | inactive | – |
| CC1(C)S[C@@H]2[C@H](N=CN3CCCCCC3)C(=O)N2[C@H]1C(=O)O | inactive | – |
| O=C(O)Cc1ccc(CCNS(=O)(=O)c2ccc(Cl)cc2)cc1 | inactive | – |
| CN[C@@H]1[C@@H](O)[C@@H](O[C@@H]2[C@H](O)[C@H](O[C@H]3OC(CN)=CC[C@H]3N)[C@@H](N)C[C@H]2N)OCC1(C)O (stereo not given in full) | inactive | – |
| O=C1c2ccccc2S(=O)(=O)N1CCCCN1CCN(c2ncccn2)CC1 | inactive | – |
| O=C(O)COC(=O)Cc1ccccc1Nc1c(Cl)cccc1Cl | inactive | – |
| O=C(Cn1ccnc1[N+](=O)[O-])NCCO | inactive | – |
| CC(=O)SC[C@@H](Cc1ccccc1)C(=O)NCC(=O)OCc1ccccc1 | inactive | – |
| CCCCOC(=O)c1ccc(N)cc1 | inactive | – |
| CCOC(N)=O | inactive | – |

| Structure (SMILES) | outcome | activity change, negative = inhibition |
| --- | --- | --- |
| NS(=O)(=O)c1ccc(NC(=O)CCC(=O)O)cc1 | inactive | – |
| CN1C(=O)CC(c2ccccc2)C1=O (stereo not given) | inactive | – |
| OCC(O)CS (stereo not given) | inactive | – |
| O=C(Cn1ccnc1[N+](=O)[O-])NCc1ccccc1 | inactive | – |
| CC(=O)OCC(COC(C)=O)OC(C)=O | inactive | – |
| C[C@@H]1CCC[C@H](C)N1 | inactive | – |
| C/C=C/C(=O)N(CC)c1ccccc1C | inactive | – |
| Cc1c(NC(=O)c2cccnc2)c(=O)n(-c2ccccc2)n1C | inactive | – |
| COC(=O)c1cccnc1 | inactive | – |
| COc1ccc(Cc2cnc(N)nc2N)cc1OC | inactive | – |
| COc1cc(C(=O)NCCCCCC(=O)O)cc(OC)c1OC | inactive | – |
| CC(C(=O)O)c1ccc2c(c1)Cc1cccnc1O2 (stereo not given) | inactive | – |
| Cc1ccsc1/C=C/C1=NCCCN1C | inactive | – |
| NC(N)=NCCN1CCCCCCC1 | – | 2.05% [at 0.505 µM] |
| C=CCSCC1Nc2cc(Cl)c(S(N)(=O)=O)cc2S(=O)(=O)N1 (stereo not given) | inactive | – |
| C[C@]1(Cn2ccnn2)[C@H](C(=O)O)N2C(=O)C[C@H]2S1(=O)=O | inactive | – |
| CC(C)NC[C@@H](O)COc1ccc(CC(N)=O)cc1 | inactive | – |
| Cc1ccc(S(=O)(=O)NC(=O)NC2CCCCC2)cc1 | inactive | – |
| O=c1[nH]cnc2nc[nH]c12 | inactive | – |
| Cc1cc(NC(=O)C2=C(O)c3ccccc3S(=O)(=O)N2C)no1 | inactive | – |
